From the supplement of paper PMC11732987, “Enantioselective OTUD7B fragment discovery through chemoproteomics screening and high-throughput optimisation” (Communications Chemistry, 2025)

How the values were obtained:
Experiment in all cases: log2 ratio of Biotin-Ahx-Ub-VS probe labelling (fragment/DMSO); higher = less target engagement (more negative = stronger competition), active = hit call of the paper (q ≤ 0.05, log2 ratio ≤ -1)
Conditions in all cases: compound concentration: 200 uM; treatment time: 3 h
USP34 = USP34 (UniProt Q70CQ2)
How it was run: (§1)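 Using Biotin-Ahx-Ub-VS at 0.5 µM final for 1 h, DUBs were labelled in HEK293T lysate (495 µg per sample) that had first been treated in triplicate with fragment at 200 µM or vehicle for 3 h. NeutrAvidin enrichment, LysC and trypsin digestion and diaPASEF LC-MS/MS followed. Spectronaut label-free quantities were global-median-normalised. Values are average log2 fragment/vehicle ratios by unpaired t-test, using proteins with ≥2 unique peptides.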

USP36 = biological target: T1, USP36 (UniProt Q9P275)
T1 sequence (whole entry): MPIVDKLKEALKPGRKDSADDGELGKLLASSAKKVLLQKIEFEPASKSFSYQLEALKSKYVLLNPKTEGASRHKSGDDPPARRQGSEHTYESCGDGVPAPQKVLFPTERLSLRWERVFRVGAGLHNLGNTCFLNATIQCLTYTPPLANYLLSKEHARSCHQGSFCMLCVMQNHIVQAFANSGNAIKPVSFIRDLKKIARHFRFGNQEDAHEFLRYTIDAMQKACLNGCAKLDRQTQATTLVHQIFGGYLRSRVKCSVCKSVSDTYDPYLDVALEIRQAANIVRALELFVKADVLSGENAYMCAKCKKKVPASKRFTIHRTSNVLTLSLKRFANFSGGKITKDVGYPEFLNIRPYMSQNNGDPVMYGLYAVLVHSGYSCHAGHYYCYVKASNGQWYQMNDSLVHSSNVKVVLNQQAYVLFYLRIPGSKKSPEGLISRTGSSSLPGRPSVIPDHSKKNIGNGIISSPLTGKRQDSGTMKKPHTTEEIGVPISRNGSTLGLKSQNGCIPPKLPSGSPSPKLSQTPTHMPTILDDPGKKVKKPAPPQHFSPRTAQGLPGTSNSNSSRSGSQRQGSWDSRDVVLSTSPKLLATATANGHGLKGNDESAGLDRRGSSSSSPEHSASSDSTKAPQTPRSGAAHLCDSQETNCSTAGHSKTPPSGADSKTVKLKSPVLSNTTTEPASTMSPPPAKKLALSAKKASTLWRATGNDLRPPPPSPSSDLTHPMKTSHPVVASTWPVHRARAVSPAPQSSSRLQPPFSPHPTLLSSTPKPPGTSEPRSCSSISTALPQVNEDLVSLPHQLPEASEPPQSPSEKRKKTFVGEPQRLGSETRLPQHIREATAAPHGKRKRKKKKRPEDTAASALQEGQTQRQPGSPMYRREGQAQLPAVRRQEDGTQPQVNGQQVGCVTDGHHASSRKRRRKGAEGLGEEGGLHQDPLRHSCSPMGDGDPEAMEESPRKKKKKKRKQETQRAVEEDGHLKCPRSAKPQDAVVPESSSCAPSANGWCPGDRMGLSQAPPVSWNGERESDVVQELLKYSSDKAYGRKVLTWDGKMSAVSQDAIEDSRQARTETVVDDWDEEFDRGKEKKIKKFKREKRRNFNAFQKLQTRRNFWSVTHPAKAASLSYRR
How it was run: as §1

USP38 = biological target: T2, USP38 (UniProt Q8NB14)
T2 sequence (whole entry): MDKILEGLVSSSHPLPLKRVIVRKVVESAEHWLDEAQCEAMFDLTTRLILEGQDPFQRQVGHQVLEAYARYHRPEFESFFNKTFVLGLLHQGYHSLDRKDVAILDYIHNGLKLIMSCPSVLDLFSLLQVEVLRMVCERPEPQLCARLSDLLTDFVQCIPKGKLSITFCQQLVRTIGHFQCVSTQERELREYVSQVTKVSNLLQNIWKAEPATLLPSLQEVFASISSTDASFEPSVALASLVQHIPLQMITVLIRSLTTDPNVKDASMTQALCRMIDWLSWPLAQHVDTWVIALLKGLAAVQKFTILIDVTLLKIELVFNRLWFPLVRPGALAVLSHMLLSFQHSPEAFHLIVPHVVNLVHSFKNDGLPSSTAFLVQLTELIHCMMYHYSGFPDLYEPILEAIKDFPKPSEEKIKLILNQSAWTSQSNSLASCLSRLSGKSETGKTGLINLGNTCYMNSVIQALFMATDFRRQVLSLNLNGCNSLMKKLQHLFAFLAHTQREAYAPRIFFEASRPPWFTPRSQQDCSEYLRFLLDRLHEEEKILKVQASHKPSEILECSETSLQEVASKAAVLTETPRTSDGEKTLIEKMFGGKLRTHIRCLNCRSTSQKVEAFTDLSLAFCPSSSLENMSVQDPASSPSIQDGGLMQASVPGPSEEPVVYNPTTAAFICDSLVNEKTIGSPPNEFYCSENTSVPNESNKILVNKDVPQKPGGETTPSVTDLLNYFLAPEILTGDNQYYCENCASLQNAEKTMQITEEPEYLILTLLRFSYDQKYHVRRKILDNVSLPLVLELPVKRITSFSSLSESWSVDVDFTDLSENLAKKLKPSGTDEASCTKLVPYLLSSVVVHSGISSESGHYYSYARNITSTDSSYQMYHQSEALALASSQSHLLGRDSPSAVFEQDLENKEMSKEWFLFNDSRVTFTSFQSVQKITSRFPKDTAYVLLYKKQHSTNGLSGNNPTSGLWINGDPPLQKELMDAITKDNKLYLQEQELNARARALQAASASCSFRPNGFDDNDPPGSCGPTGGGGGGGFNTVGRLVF
How it was run: as §1

USP39 = biological target: T3, USP39 (UniProt Q53GS9)
T3 sequence (whole entry): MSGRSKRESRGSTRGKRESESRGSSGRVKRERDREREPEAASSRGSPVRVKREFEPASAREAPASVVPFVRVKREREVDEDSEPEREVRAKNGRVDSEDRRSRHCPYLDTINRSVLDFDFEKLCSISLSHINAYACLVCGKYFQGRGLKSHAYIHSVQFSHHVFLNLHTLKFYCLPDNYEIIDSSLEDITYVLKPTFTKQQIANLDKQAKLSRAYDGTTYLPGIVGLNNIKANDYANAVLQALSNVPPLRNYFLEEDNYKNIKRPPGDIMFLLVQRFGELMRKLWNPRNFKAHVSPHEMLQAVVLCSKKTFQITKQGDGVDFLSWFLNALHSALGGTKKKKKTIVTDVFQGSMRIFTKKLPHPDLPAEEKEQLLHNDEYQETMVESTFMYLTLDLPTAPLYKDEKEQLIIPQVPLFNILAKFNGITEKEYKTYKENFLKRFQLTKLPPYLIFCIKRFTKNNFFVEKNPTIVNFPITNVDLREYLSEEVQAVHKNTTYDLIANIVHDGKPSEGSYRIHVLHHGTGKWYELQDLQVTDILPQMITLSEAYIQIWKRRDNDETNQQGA
How it was run: as §1

USP4 = biological target: T4, USP4 (UniProt Q13107)
T4 sequence (whole entry): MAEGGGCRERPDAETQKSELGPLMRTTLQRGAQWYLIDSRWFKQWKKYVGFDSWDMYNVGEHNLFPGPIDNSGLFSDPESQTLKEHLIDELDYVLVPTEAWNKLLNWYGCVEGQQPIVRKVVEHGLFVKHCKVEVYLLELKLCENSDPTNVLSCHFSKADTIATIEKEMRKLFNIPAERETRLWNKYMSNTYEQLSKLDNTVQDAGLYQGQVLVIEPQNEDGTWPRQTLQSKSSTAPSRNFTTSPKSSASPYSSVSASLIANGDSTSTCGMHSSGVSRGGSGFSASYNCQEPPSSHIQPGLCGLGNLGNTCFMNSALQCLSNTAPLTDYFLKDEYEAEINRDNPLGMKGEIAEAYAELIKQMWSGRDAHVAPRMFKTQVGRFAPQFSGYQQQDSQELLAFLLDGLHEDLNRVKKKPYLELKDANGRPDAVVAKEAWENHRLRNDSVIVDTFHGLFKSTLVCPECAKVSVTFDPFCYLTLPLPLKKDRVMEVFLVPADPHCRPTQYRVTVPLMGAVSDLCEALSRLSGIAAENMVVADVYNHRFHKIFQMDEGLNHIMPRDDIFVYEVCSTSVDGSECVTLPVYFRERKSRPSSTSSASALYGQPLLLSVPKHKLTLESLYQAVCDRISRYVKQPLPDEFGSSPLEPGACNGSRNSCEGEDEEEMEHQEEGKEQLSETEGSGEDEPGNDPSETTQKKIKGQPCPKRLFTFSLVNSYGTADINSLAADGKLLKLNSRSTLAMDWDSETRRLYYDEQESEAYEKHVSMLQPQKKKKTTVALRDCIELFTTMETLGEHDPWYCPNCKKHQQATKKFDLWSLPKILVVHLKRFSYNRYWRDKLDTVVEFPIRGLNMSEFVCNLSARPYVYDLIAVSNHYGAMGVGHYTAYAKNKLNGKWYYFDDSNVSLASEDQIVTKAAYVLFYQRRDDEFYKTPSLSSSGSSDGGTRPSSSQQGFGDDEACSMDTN
How it was run: as §1

Measured: log2 ratio of Biotin-Ahx-Ub-VS probe labelling

USP34, sequence (Q70CQ2 whole entry, the tested form may be a part): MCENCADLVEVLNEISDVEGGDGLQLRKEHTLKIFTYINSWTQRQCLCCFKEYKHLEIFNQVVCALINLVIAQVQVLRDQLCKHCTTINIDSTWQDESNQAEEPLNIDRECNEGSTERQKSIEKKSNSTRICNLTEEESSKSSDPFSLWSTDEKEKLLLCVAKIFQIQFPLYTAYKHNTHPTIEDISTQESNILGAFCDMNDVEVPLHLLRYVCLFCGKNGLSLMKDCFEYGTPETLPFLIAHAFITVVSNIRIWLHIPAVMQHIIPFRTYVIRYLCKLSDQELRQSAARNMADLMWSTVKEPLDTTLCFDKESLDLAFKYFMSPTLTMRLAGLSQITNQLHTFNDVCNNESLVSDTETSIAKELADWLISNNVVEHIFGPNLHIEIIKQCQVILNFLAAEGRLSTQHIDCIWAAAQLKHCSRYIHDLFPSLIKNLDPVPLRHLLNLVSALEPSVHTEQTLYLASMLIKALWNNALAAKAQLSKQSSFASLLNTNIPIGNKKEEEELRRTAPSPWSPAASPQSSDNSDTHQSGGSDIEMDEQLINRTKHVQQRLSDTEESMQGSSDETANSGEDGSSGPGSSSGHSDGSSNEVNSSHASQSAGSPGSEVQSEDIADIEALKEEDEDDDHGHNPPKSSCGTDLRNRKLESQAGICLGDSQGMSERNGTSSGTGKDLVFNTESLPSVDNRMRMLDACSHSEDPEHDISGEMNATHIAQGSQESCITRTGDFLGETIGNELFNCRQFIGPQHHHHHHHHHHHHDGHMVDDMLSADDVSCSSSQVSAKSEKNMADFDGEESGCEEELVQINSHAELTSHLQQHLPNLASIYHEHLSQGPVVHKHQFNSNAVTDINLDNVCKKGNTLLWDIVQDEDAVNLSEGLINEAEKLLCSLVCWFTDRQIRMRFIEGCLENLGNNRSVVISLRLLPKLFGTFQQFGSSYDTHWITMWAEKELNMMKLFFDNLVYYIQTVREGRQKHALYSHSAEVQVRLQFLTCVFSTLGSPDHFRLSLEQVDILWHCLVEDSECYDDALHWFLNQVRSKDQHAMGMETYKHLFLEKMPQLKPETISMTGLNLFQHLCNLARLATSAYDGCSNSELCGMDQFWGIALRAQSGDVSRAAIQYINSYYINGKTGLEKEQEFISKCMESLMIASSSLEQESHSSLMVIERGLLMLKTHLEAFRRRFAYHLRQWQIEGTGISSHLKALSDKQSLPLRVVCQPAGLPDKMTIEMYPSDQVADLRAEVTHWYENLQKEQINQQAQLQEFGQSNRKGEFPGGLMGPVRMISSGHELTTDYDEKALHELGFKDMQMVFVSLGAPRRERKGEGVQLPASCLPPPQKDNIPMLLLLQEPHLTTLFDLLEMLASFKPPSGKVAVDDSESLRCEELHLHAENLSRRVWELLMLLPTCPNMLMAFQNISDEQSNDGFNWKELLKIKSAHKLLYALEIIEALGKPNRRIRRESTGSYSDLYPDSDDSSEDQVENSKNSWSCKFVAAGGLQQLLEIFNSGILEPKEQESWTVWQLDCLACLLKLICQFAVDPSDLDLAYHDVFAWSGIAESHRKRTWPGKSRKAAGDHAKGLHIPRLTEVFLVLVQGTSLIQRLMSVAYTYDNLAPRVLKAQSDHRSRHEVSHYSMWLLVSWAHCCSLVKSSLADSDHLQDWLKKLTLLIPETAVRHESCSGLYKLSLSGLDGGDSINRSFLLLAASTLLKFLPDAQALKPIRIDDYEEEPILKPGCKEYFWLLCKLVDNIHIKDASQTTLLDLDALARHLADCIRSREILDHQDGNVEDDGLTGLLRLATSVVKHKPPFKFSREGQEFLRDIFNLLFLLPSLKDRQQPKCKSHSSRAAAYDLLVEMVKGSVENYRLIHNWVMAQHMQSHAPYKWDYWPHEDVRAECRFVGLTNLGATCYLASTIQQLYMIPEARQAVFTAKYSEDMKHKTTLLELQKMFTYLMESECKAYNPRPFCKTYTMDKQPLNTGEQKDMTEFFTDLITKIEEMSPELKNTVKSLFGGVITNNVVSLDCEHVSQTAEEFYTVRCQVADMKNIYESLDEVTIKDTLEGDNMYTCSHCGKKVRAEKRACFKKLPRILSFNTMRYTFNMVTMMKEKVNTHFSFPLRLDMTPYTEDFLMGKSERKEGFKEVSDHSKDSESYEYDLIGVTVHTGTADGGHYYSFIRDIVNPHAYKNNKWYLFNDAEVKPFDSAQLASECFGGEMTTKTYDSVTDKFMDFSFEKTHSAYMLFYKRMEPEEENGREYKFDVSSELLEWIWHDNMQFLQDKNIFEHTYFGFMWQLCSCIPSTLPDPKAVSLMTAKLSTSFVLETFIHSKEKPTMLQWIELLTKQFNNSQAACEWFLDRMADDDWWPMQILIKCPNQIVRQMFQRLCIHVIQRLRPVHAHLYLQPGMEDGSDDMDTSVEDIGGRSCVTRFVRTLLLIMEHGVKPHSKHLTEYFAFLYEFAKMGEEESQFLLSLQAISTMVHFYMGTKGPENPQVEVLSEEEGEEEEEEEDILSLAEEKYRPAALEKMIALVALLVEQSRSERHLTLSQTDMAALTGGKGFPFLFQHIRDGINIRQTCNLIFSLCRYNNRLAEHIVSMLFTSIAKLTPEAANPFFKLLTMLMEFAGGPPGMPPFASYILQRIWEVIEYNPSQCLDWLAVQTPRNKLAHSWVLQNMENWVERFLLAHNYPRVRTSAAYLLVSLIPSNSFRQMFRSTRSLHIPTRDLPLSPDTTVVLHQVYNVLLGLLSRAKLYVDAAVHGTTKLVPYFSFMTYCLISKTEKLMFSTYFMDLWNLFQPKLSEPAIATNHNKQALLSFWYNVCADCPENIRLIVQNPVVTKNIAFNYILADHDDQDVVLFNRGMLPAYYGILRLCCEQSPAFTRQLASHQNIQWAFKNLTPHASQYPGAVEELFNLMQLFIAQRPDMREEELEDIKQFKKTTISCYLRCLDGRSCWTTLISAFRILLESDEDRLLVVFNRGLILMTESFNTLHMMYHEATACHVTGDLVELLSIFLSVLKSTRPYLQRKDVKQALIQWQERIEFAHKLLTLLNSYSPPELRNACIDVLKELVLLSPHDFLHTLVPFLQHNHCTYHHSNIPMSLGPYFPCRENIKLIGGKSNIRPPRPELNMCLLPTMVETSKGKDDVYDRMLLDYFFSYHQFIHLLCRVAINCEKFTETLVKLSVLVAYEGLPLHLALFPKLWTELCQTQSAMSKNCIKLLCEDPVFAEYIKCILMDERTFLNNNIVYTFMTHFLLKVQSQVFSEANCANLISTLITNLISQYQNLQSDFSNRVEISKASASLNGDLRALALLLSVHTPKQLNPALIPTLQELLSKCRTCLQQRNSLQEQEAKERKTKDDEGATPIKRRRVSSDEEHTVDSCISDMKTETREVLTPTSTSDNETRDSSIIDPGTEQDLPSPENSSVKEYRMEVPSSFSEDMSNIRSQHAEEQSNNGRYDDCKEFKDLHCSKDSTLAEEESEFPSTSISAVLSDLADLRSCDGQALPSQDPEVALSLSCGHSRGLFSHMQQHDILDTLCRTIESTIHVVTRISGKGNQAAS

Cc1cc(NC(=O)CCl)n(-c2ccccc2)n1
inactive: USP34 -0.374 | USP36 -0.0233 | USP38 -0.067 | USP39 -0.12 | USP4 0.0467
